Results with a measured potency or affinity are listed apart. Activity calls are given as the source filed them.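 The calls were made as follows: active = every repeat test judged active, meaning a falling signal with potency within twice the top valid dose; inconclusive = repeat tests disagree on the call; inactive = every repeat test inactive, including signal moving upward.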
Each compound was assayed against Cyclin-dependent kinase 2 (Homo sapiens) (UniProt P24941) (assay: CDK2 kinase inhibitors, off-target check, dose response, selectivity assay for Dyrk1A inhibitor project, biochemical, cherry-picked samples (AID 602127)). Conditions: CDK2/cyclin A kinase, ADP-Glo luminescence, 60 min; series mostly up to 10 µM.

outcome, inactive:
c1cncc(CNc2ccnc(-c3ccc4[nH]ncc4c3)n2)c1
CN(Cc1cccs1)c1ncnc2ccc(-c3ccc4c(c3)OCO4)cc12
c1coc(CCNc2ncnc3ccc(-c4ccc5c(c4)OCO5)cc23)c1
Clc1ccc(CNc2nccc(-c3ccc4cn[nH]c4c3)n2)cc1Cl
COCCNC(=O)c1ccc2c(c1)nc(C)n2-c1cccc(F)c1
c1csc(CNc2ncnc3ccc(-c4ccoc4)cc23)c1
NC(=O)c1c(NC(=O)c2ccc(N3C(=O)CCC3=O)cc2)sc2c1CCCC2
Cc1ccsc1CN(C)c1ncnc2ccc(-c3ccc(CO)o3)cc12
COc1cccc(Nc2ncnc3ccccc23)c1
c1cncc(-c2nc(NCc3ccco3)c3ccccc3n2)c1
Cc1ccsc1CNc1ncnc2ccc(-c3ccc4c(c3)OCO4)cc12
Cc1nc(NC(=O)c2ccccc2)sc1-c1csc(N)n1
Cc1occc1CNc1ncnc2ccc(-c3ccc4c(c3)OCO4)cc12
COc1cccc(-c2sc3ccccc3c2-c2ccc(OCCN3CCCC3)cc2)c1
CCN1CCN(Cc2ccc(NC(=O)c3ccc(C)c(/C=C/c4cnc(Nc5cc(N6CCNCC6)nc(C)n5)cn4)c3)cc2C(F)(F)F)CC1
CC(Nc1nc(-c2cccnc2)nc2ccccc12)c1ccc(F)cc1 (stereo unspecified)
Fc1cccc(Nc2nc(-c3ccncc3)nc3ccccc23)c1
COc1ccc2c(Cl)c(C(=O)NCc3ccco3)sc2c1
O=C(CSc1nnnn1-c1ccc(O)cc1)Nc1ccc(N2CCOCC2)c(Cl)c1
O=c1cc(-c2ccccc2Cl)oc2c(NS(=O)(=O)c3ccccc3C(F)(F)F)ccc(O)c12
CCOC(=O)c1ccc(-c2ccc3ncnc(N(C)Cc4sccc4C)c3c2)o1
O=C(NCc1ccco1)c1sc2ccccc2c1Cl
CC(=O)Nc1cccc(NC(=O)c2cc3ccccc3o2)c1
c1nc(NCC2CCCC2)c2cc(-c3ccc4c(c3)OCO4)ccc2n1
COc1cccc(Nc2nc(-c3ccc(O)cc3)cs2)c1
CN(Cc1nccs1)c1ncnc2ccc(-c3ccc4c(c3)OCO4)cc12
O=C(Nc1nc(-c2ccc3c(c2)OCCO3)cs1)c1ccco1
Clc1ccc(CNc2nccc(-c3ccc4[nH]ncc4c3)n2)cc1Cl
COc1cccc(Nc2nc(NCCO)c3ccccc3n2)c1
CC(=O)Nc1ccc(SCc2ncc(-c3ccccc3)o2)cc1
CN(C)c1ccc(-c2nccc(NCc3cccs3)n2)cc1

Reference: PubChem BioAssay AID602127 (Broad Institute, 2011)
